What all share (details): mRNA level, 48 h; actives raise or lower the signal
Read-out in test [1]: Apoptosis regulator Bcl-2 (Homo sapiens) (UniProt P10415)
Put plainly: LTEA_HepaRG_BCL2: Life Technologies and Expression Analysis (LTEA) Assay for Bcl-2 gene using HepaRG (AID 2283475). The gist of the method: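 Plated human HepaRG cells are exposed to test chemicals for 48 h across eight concentrations from 100 uM downward in half-log steps (0.5% DMSO). BCL2 expression is then measured by qRT-PCR with housekeeping normalisation and fitted bidirectionally against vehicle.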

Read-out in test [2]: Bcl-2 (BID) gene, BID (gene 637)
Put plainly: LTEA_HepaRG_BID: Life Technologies and Expression Analysis (LTEA) Assay for Bcl-2 (BID) gene using HepaRG (AID 2283476). The gist of the method: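 Cells are plated, cultured 48 h, switched to serum-free induction medium, then dosed 48 h (100 uM top, half-log steps, 0.5% DMSO). RNA is isolated and BID expression read by qRT-PCR.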

Read-out in another test: Caspase-3 (Homo sapiens) (UniProt P42574)
Nature of the test: LTEA_HepaRG_CASP3: Life Technologies and Expression Analysis (LTEA) Assay for cysteine-aspartic acid protease (CASP3) using HepaRG (AID 2283477). The gist of the method: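 In HepaRG liver cells dosed for 48 h at up to 100 uM (eight-point, duplicate), CASP3 expression changes are scored by qRT-PCR. Activity is fitted in both directions with 0.5% DMSO as baseline.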

Read-out in test [3]: Cytochrome P450 (CYP1A2), CYP1A2 (gene 1544)
Nature of the test: LTEA_HepaRG_CYP1A2: Life Technologies and Expression Analysis (LTEA) Assay for Cytochrome P450 (CYP1A2) using HepaRG (AID 2283479). The gist of the method: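 Assesses CYP1A2 mRNA in human HepaRG liver cells after 48 h chemical exposure at up to 100 uM. Values come from qRT-PCR with bidirectional curve fitting relative to DMSO.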

Read-out in test [4]: Cytochrome P450 (CYP2B6), CYP2B6 (gene 1555)
Put plainly: LTEA_HepaRG_CYP2B6: Life Technologies and Expression Analysis (LTEA) Assay for Cytochrome P450 (CYP2B6) using HepaRG (AID 2283481). The gist of the method: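 Using 48 h treatment of HepaRG cells in serum-free induction medium, concentrations spanned half-log steps from 100 uM in 0.5% DMSO vehicle. CYP2B6 mRNA induction or loss is scored by qRT-PCR against DMSO.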

Read-out in test [5]: Cytochrome P450 2C19 (Homo sapiens) (UniProt P33261)
Nature of the test: LTEA_HepaRG_CYP2C19: Life Technologies and Expression Analysis (LTEA) Assay for CYP2C19 using HepaRG (AID 2283482). The gist of the method: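 Human HepaRG liver cells received test chemicals for 48 h (highest 100 uM, half-log dilutions in 0.5% DMSO). CYP2C19 mRNA induction or loss is read by multiplexed qRT-PCR and fitted in both directions versus vehicle.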

Read-out in another test: CYP2C8 (gene 1558)
Nature of the test: LTEA_HepaRG_CYP2C8: Life Technologies and Expression Analysis (LTEA) Assay for CYP2C8 using HepaRG (AID 2283483). The gist of the method: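 HepaRG (human liver line), 48 h chemical exposure, 8-pt half-log series from 100 uM, 0.5% DMSO vehicle. Readout: CYP2C8 transcript by qRT-PCR, housekeeping-normalized. Bidirectional fit vs DMSO baseline.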

Read-out in the next test: CYP2C9 (gene 1559)
Nature of the test: LTEA_HepaRG_CYP2C9: Life Technologies and Expression Analysis (LTEA) Assay for CYP2C9 using HepaRG (AID 2283484). The gist of the method:
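HepaRG, 48 h dosing, 8-pt half-log series, top 100 uM, 0.5% DMSO vehicle. Read-out: CYP2C9 transcript by TaqMan qRT-PCR, housekeeping-normalized (ACTB/GAPDH/POLR2A). Gain or loss fitted vs DMSO baseline.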

Read-out in another test: CYP4A11 (gene 1579)
Put plainly: LTEA_HepaRG_CYP4A11: Life Technologies and Expression Analysis (LTEA) Assay for CYP4A11 using HepaRG (AID 2283486). The gist of the method: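 Readout is CYP4A11 mRNA induction or suppression (qRT-PCR, ACTB/GAPDH/POLR2A normalization) in human HepaRG cells after 48 h chemical treatment, concentrations to 100 uM in 0.5% DMSO, fitted bidirectionally against vehicle.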

Read-out in test [6]: Cytochrome P450 3A4 (Homo sapiens) (UniProt P08684)
Put plainly: LTEA_HepaRG_CYP3A4: Life Technologies and Expression Analysis (LTEA) Assay for CYP3A4 using HepaRG (AID 2283487). The gist of the method: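 HepaRG, 48 h exposure, 8-pt CRC from 100 uM (half-log), 0.5% DMSO, duplicates; serum-free induction medium. Readout: CYP3A4 mRNA, qRT-PCR, ACTB/GAPDH/POLR2A normalization. Bidirectional fit vs DMSO.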

Read-out in test [7]: DNA damage-inducible transcript 3 (DDIT3), DDIT3 (gene 1649)
Put plainly: LTEA_HepaRG_DDIT3: Life Technologies and Expression Analysis (LTEA) Assay for DNA damage-inducible transcript 3 (DDIT3) using HepaRG (AID 2283488). The gist of the method:
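Cells are human HepaRG liver cells treated for 48 h with eight half-log concentrations up to 100 uM in 0.5% DMSO. Transcript levels come from qRT-PCR normalized to three housekeeping genes, with activity fitted in both directions relative to vehicle.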

Read-out in test [8]: Pro-epidermal growth factor (Homo sapiens) (UniProt P01133)
Put plainly: LTEA_HepaRG_EGF: Life Technologies and Expression Analysis (LTEA) Assay for Epidermal growth factor (EGF) using HepaRG (AID 2283489). The gist of the method: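 EGF expression changes in human HepaRG cells are scored by bidirectional fitting relative to 0.5% DMSO controls. Chemicals are tested at eight half-log concentrations up to 100 uM for 48 h in serum-free induction medium.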

Read-out in test [9]: Early growth response protein 1 (EGR1) transcription factor, EGR1 (gene 1958)
Put plainly: LTEA_HepaRG_EGR1: Life Technologies and Expression Analysis (LTEA) Assay for Early growth response protein 1 (EGR1) transcription factor using HepaRG (AID 2283490). The gist of the method:
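HepaRG, 48 h exposure, 8-pt half-log series from 100 uM, 0.5% DMSO vehicle; EGR1 transcript by TaqMan qRT-PCR (Fluidigm array), housekeeping-normalized; bidirectional fit relative to DMSO baseline.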

Read-out in test [10]: Ezrin (EZR), EZR (gene 7430)
Nature of the test: LTEA_HepaRG_EZR: Life Technologies and Expression Analysis (LTEA) Assay for Ezrin (EZR) using HepaRG (AID 2283491). The gist of the method:
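Read-out is EZR transcript level by qRT-PCR, normalized to three housekeeping genes and fitted bidirectionally against the DMSO control. Human HepaRG cells received test chemicals for 48 h at eight half-log concentrations up to 100 uM in 0.5% DMSO.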

Read-out in the next test: CYP3A5 (gene 1577)
Put plainly: LTEA_HepaRG_CYP3A5: Life Technologies and Expression Analysis (LTEA) Assay for CYP3A5 using HepaRG (AID 2283493). The gist of the method: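 Human HepaRG hepatic cells receive 48 h chemical treatment at eight concentrations (half-log steps from 100 uM) in 0.5% DMSO. Expression of CYP3A5 is quantified by Fluidigm qRT-PCR and normalized to three reference genes.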

Read-out in test [11]: Fatty Acid-Binding Protein 1 (FABP1), FABP1 (gene 2168)
Nature of the test: LTEA_HepaRG_FABP1: Life Technologies and Expression Analysis (LTEA) Assay for Fatty Acid-Binding Protein 1 (FABP1) using HepaRG (AID 2283494). The gist of the method:
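qRT-PCR readout of FABP1 transcript (normalized to three housekeeping genes) after 48 h chemical exposure of HepaRG cells; eight concentrations, half-log steps, max 100 uM, 0.5% DMSO vehicle; gain or loss fitted relative to DMSO baseline.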

Read-out in a further test: CYP2E1 (gene 1571)
Nature of the test: LTEA_HepaRG_CYP2E1: Life Technologies and Expression Analysis (LTEA) Assay for CYP2E1 using HepaRG (AID 2283485). The gist of the method:
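Readout is qRT-PCR of CYP2E1 mRNA, normalized to three housekeeping genes and fitted bidirectionally against 0.5% DMSO. HepaRG cells were dosed 48 h at eight concentrations, highest 100 uM with half-log dilutions.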

Read-out in test [12]: Cytochrome P450 3A7 (Homo sapiens) (UniProt P24462)
Put plainly: LTEA_HepaRG_CYP3A7: Life Technologies and Expression Analysis (LTEA) Assay for CYP3A7 using HepaRG (AID 2283492). The gist of the method:
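Cells were thawed, plated, cultured 48 h, then treated for a further 48 h with chemicals (eight-point half-log series from 100 uM, 0.5% DMSO). RNA was isolated and CYP3A7 expression quantified by qRT-PCR normalised to ACTB, GAPDH and POLR2A.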

Read-out in test [13]: cysteine-aspartic acid protease (CASP8), CASP8 (gene 841)
Nature of the test: LTEA_HepaRG_CASP8: Life Technologies and Expression Analysis (LTEA) Assay for cysteine-aspartic acid protease (CASP8) using HepaRG (AID 2283480). The gist of the method:
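qRT-PCR readout of CASP8 mRNA, normalized to three housekeeping genes, after 48 h chemical exposure of HepaRG cells; 8-point half-log series, top 100 uM, 0.5% DMSO vehicle. Bidirectional curve fitting against DMSO baseline.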

SMILES strings stand for the structures. The source made the active and inactive calls. Rule for the calls: active = hit-call score of the fitted dose curve at least 0.9, where 1 is the maximum; inactive = score below 0.9.

Cytochrome P450 2C19 (Homo sapiens), sequence (P33261 whole entry, looked up): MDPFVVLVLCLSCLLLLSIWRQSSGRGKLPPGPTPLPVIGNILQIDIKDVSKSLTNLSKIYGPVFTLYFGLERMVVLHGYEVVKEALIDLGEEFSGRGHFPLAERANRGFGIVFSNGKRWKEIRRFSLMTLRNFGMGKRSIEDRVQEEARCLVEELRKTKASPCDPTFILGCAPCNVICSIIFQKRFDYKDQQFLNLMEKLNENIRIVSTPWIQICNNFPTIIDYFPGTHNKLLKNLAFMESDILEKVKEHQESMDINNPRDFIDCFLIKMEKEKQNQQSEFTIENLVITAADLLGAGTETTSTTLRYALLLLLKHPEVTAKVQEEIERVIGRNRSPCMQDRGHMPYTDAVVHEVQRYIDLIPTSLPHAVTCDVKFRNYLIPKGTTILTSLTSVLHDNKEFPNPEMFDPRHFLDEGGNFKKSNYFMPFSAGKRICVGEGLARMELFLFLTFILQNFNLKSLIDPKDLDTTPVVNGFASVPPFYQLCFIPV
Cytochrome P450 3A4 (Homo sapiens), sequence (P08684 whole entry, looked up): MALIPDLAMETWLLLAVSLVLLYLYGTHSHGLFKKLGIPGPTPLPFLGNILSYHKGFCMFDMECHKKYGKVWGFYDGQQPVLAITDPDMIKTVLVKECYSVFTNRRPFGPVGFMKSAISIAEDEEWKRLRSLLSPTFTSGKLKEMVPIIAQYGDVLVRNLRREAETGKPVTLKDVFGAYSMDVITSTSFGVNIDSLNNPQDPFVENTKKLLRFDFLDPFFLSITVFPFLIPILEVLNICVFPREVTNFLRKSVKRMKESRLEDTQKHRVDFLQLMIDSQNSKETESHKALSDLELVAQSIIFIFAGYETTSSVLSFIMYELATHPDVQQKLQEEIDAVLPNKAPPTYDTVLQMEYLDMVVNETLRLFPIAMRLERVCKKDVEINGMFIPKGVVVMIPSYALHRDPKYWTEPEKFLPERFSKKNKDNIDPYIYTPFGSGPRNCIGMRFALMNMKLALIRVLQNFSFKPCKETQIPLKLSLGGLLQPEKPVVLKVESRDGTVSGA
Apoptosis regulator Bcl-2 (Homo sapiens), sequence (P10415 whole entry, looked up): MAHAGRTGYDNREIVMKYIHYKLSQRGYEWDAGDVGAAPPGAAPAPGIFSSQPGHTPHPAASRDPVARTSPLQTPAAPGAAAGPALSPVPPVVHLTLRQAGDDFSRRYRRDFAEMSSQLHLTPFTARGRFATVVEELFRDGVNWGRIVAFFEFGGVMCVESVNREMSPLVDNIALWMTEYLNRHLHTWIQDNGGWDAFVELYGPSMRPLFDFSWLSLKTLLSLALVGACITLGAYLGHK
Caspase-3 (Homo sapiens), sequence (P42574 whole entry, looked up): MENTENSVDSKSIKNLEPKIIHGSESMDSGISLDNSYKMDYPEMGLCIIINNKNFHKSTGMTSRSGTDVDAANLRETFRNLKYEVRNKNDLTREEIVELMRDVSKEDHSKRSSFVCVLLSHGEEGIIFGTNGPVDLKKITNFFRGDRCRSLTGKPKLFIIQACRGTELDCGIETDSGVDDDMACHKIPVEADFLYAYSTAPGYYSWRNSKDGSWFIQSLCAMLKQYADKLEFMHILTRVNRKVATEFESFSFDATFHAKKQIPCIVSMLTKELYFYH
Cytochrome P450 3A7 (Homo sapiens), sequence (P24462 whole entry, looked up): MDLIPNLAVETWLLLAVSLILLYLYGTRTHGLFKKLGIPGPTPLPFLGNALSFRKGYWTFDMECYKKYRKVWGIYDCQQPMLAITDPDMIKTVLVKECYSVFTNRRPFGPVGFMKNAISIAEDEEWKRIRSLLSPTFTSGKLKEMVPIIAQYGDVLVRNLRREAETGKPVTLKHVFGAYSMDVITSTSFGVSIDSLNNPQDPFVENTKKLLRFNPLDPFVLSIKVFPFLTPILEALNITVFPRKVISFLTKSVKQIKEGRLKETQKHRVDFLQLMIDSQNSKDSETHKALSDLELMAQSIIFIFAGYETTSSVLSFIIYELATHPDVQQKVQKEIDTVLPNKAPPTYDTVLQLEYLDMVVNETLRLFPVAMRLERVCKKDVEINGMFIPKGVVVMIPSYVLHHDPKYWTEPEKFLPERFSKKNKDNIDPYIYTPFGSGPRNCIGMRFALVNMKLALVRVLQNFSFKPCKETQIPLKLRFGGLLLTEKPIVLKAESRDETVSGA

On to `COc1cccc([C@H](O)C2CCN(CCc3ccc(F)cc3)CC2)c1OC`, for which the outcome (in test [1]; in test [2]; with Caspase-3 (Homo sapiens); in the test with CYP2C8 (gene 1558); with CYP2C9 (gene 1559); with CYP4A11 (gene 1579)) was inactive. The outcome (in test [8]; in test [9]; in test [10]; in the test with CYP3A5 (gene 1577); in test [11]) was inactive. The half-maximal activity concentration (AC50) in [3] was 58.9 µM (active); in [4] it was 13.9 µM (active); in test [5], 50 µM (active); in test [6] it was 50 µM (active); in test [7], 70.5 µM (active).
As to `O=C1c2ccccc2C(=O)N1CCc1noc(-c2ccc(CN3CCCCCC3)s2)n1`, the call (in test [1]; in [2]; with Caspase-3 (Homo sapiens); in test [5]; with CYP2C8 (gene 1558); with CYP2C9 (gene 1559)) was inactive. For the same compound, the outcome (with CYP2E1 (gene 1571); with CYP4A11 (gene 1579); in [6]; in [7]; in [8]; in test [9]) was inactive. Further, the compound was called inactive (in test [10]; in [12]; with CYP3A5 (gene 1577); in [11]). For the same compound, the figures for the AC50 in test [3] and in test [4] were 6.97 µM (active) and 27.9 µM (active), respectively.
Consider `CC[C@@H]1C[C@H](N(Cc2cc(C(F)(F)F)cc(C(F)(F)F)c2)C(C)=O)c2cc(C(F)(F)F)ccc2N1C(=O)OC(C)C`, for which the compound was classed as inactive (in [1]; in [2]; in the test with Caspase-3 (Homo sapiens); in test [13]; with CYP2C9 (gene 1559); in test [7]). For the same compound, the compound was classed as inactive (in test [8]; in test [9]; in test [10]; with CYP3A5 (gene 1577)). The concentration at half-maximal activity (AC50) in test [3] is 21.3 µM (active); in test [4], 0.735 µM (active); in test [5] it was 0.507 µM (active); in the test with CYP2C8 (gene 1558) it was 0.814 µM (active); with CYP4A11 (gene 1579), 15.6 µM (active); in [6] it was 0.29 µM (active). Further, the half-maximal activity concentration (AC50) in [11] was 4.3 µM (active).
Take `CCCCOC(=O)CC(CC(=O)OCCCC)(OC(C)=O)C(=O)OCCCC`: the call (in test [1]; in [2]; in the test with Caspase-3 (Homo sapiens); in test [3]; in [4]; in test [5]) was inactive. Also, the call (in the test with CYP2C8 (gene 1558); in the test with CYP2C9 (gene 1559); with CYP2E1 (gene 1571); with CYP4A11 (gene 1579); in test [7]; in test [8]) was inactive. Besides, the outcome (in test [9]; in [10]; in test [12]; in the test with CYP3A5 (gene 1577); in test [11]) was inactive.
For `O=C1O[C@H]([C@@H](O)CO)C(O)=C1O`, the compound was classed as inactive (in [1]; in test [2]; in the test with Caspase-3 (Homo sapiens); in test [3]; in [4]; in [5]). The call (with CYP2C8 (gene 1558); with CYP2C9 (gene 1559); with CYP2E1 (gene 1571); with CYP4A11 (gene 1579); in test [6]; in test [7]) was inactive. In addition, the call (in test [8]; in test [9]; in test [10]; in the test with CYP3A5 (gene 1577); in [11]) was inactive.
As for `C[C@]12CC[C@@H]3c4ccc(O)cc4CC[C@H]3[C@@H]1CCC2=O`, the call (in test [1]; in [2]; with Caspase-3 (Homo sapiens); in [10]) was inactive. The half-maximal activity concentration (AC50) in test [7] was 64.5 µM (active); in test [8] it was 22.4 µM (active); in test [11], 30.8 µM (active).
Regarding `CC(=O)N1CCN(c2ccc(OC[C@H]3CO[C@](Cn4ccnc4)(c4ccc(Cl)cc4Cl)O3)cc2)CC1`, the concentration at half-maximal activity (AC50) in test [1] was 11.5 µM (active); in test [3], 26 µM (active); in test [13] it was 82.8 µM (active); in [4], 12.7 µM (active); in the test with CYP2C8 (gene 1558), 22.9 µM (active); with CYP2C9 (gene 1559) it was 12.7 µM (active). Further, the concentration at half-maximal activity (AC50) was 12.4 µM (active) with CYP4A11 (gene 1579); 12.9 µM (active) in test [7]; 38.4 µM (active) in [9]; 50 µM (active) with CYP3A5 (gene 1577); 12.7 µM (active) in test [11]. The outcome (in test [2]; with Caspase-3 (Homo sapiens); in test [10]) was inactive.

Broadly, the AC50 is the midpoint of the concentration-response curve, whichever way the signal moves.

(Values after PubChem BioAssay (EPA / NIEHS).)
